Experimental data published in PubChem BioAssay (NCATS).
*1 amine or outer side, *2 acyl side, *3 side chain or, on linkers, in order; H or OH if unused. Where a SMILES comes first, the peptide text is derived from it. Bridges are numbered along the chain shown (N, C = ends). Roman numbers before positions name the chains, in order. [ ]: non-standard residue; d: D form. ξ: configuration not given here. Actinocin(9to1) = Cc1c2oc3c(C)ccc(C(=O)[*:1])c3nc-2c(C(=O)[*:2])c(N)c1=O; ξNMeV = CNC(C(=O)O)C(C)C; ξV = CC(C)C(N)C(=O)O; Sar = CNCC(=O)O

Assay: Cell Proliferation Assay against the HBL1 Cell Line (AID 651646);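 further: cells exposed to compound for 48 h before reading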
Conditions: HBL1 DLBCL cells; at 46.1 µM (top of the series) unless noted
Text: One class of targeted therapeutics showing early clinical success in killing of ABC DLBCL lines are small molecule inhibitors of the Bruton tyrosine kinase (BTK) 11.
Prior to any combination assays, using an NCATS developed oncology compound library called the Mechanism of Interrogation Plate (MIPE), two well studied ABC DLBCL lines (TMD8 and HBL1) were screened using a cell viability assay (CellTiterGlo) and a 12-point titration series for each single agent. These initial experiments offered insight into the concentration range that offered the best coverage of activity and non-activity to assure relevant data is generated. In addition to the viability signature associated with this library, we examined the apoptotic response of each agent versus the TMD8 line as judged by caspase 3/7 activation. Activity was assayed at both 8 and 16 hour time-points to gain an appreciation of which agents induced an apoptotic response in a reasonable timeframe from a therapeutic exposure perspective. MIPE was also assayed for single agent viability in a human mesenchymal stem cell (hMSC) line as a surrogate of each library member's potential therapeutic index.
A total of 500 log growing HBL1 cells are seeded per well in 5 uL of a RPMI with glutamine (or Glutamax), without phenol red plus 5% FBS and 1X Pen/Strep into 1536 -solid white high base tissue culture treated Greiner One Bio Plates (789173-F) using a multidrop combi dispenser and a small sterile cassette. Compounds and controls totaling 23nL per well (negative control DMSO and positive control 9.2 uM Bortezomib-final) are immediately added to the plates using a 1536 head pin tool from Kalypsys. The plates are then covered with stainless steel gasket lids from Kalypsys and incubated for 48 hours at 37C under 95% relative humidity with 5% CO2. After 48 hours, the plates are removed and allowed to reach room temperature before 3 uL of Cell Titer Glo reagent (Promega) is added using an Aurora Flying Reagent Dispenser Bioraptor. The plates are then spun at 1000 rpms to remove bubbles and incubated for 15 minutes at room temperature before read on a ViewLux using a luminescent filter with a 10 second exposure. The relative luciferase units are used to calculated percent activity using DMSO as 100% and Bortezomib as 0%.

SMILES | viability, percent of control
CC[C@@H](C(=O)O)C1CC[C@H](C)C([C@@H](C)[C@H](O)[C@H](C)C(=O)[C@H](CC)C2O[C@]3(C=C[C@@H](O)[C@]4(CC[C@@](C)(C5CC[C@](O)(CC)[C@H](C)O5)O4)O3)[C@H](C)C[C@@H]2C)O1 (stereo not given in full) | 11.4%
NC(=O)Nc1cc(-c2ccc(CN3CCOCC3)c(F)c2)sc1C(=O)N[C@H]1CCCNC1 | 10.1%
CCC1(Cc2ccc(N)cc2)CCC(=O)NC1=O (stereo not given) | 97.3% [at 92.2 µM]
O=C(O)CC/C=C\CC[C@H]1[C@@H](N2CCCCC2)[C@@H](O)C[C@@H]1OCc1ccc(-c2ccccc2)cc1 | 105%
COC(=O)C1=C(C)NC(C)=C(C(=O)OCCCN2CCC(c3ccccc3)(c3ccccc3)CC2)[C@H]1c1cccc([N+](=O)[O-])c1 | 1.4%
C[C@@H]1CCN(C(=O)CC#N)C[C@@H]1N(C)c1ncnc2[nH]ccc12 | 97.5%
CCC1(O)CC2CN(CCc3c([nH]c4ccccc34)[C@@](C(=O)OC)(c3cc4c(cc3OC)N(C=O)[C@H]3[C@](O)(C(=O)OC)[C@H](OC(C)=O)[C@]5(CC)C=CCN6CC[C@]43[C@@H]65)C2)C1 (stereo not given in full) | 22.9%
CC(NC(=O)Cc1cc(F)cc(F)c1)C(=O)NC(C(=O)OC(C)(C)C)c1ccccc1 (stereo not given) | 103%
O=c1cc(C2=CC=CC3Sc4ccccc4SC23)oc(N2CCOCC2)c1 (stereo not given) | 31.5%
CCOc1cc2ncc(C#N)c(Nc3ccc(OCc4ccccn4)c(Cl)c3)c2cc1NC(=O)/C=C/CN(C)C | 1.48%
CN(NC(=O)CC(=O)NN(C)C(=S)c1ccccc1)C(=S)c1ccccc1 | 60.8%
Cc1c2oc3c(C)ccc(C(=O)N[C@@H]4C(=O)NC(C(C)C)C(=O)N5CCC[C@H]5C(=O)N(C)CC(=O)N(C)C(C(C)C)C(=O)O[C@@H]4C)c3nc-2c(C(=O)N[C@@H]2C(=O)NC(C(C)C)C(=O)N3CCC[C@H]3C(=O)N(C)CC(=O)N(C)C(C(C)C)C(=O)O[C@@H]2C)c(N)c1=O (stereo not given in full) (I: T[ξV]P[Sar][ξNMeV] / II: T[ξV]P[Sar][ξNMeV]; ester I:1-I:C, II:1-II:C; linker I:N-II:N via Actinocin(9to1)) | 21.5%
Cc1nnc(C(C)C)n1C1CC2CCC(C1)N2CC[C@H](NC(=O)C1CCC(F)(F)CC1)c1ccccc1 (stereo not given in full) | 87.3%
CCCCCCCCCCCCCCCCCCOP(=O)([O-])OC1CC[N+](C)(C)CC1 | 93.3% [at 29.8 µM]
CNC1CCN(C(Cc2cccc(-c3ccncc3)c2)C(=O)c2sc3c(F)ccc(F)c3c2Cl)CC1 (stereo not given) | 0.927%
